An excerpt weighted towards active compounds, which were near 2.7% of everything screened.
A549 tox-1: counter-screen for Nrf2 inhibitors: cytotoxicity in A549 cells | AID 504648 | Potency, µM (top dose mostly 46 µM), without a hit: top-dose activity change, negative = cytotoxicity, usual class: inhibitors | hit rate 0.16% among 390,000 | A549 ARE-Fluc cells, CellTiter-Fluor viability, 18-24 h; also: potency is read from the fitted curve at half-maximal effect; % is scaled to controls: 0 for no effect and ±100 for the full control effect
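A549 ARE-Fluc cells in 5% FBS OPTI-MEM, 5000 cells/well, rested 2 h then exposed to compounds in concentration-response for 18-24 h at 37 °C. Viability by CellTiter-Fluor fluorescence (Ex 405/Em 525) after 30 min; luciferase luminescence (BugLite, 15 min, RT) read afterwards.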
LDHA inh: blocks human lactate dehydrogenase A. purified LDHA, NADH/diaphorase-resazurin fluorescence; hits give low values. activity change, % (values are at about 110 or 230 µM). hit rate 0.15% among 480,000; in the data active = activity change below about -30%; inconclusive = mostly about -25% to -30%;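 also: plate controls were DMSO wells for no effect and wells without enzyme for full effect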
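Resorufin fluorescence (ex540/em590), read at 0 and 20 min after diaphorase/resazurin addition, reports the NADH left after a 5 min room-temperature reaction of 2 nM human LDH5 with 0.06 mM NADH and 0.2 mM pyruvate.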
Nrf2 block: inhibitors of Nrf2 signaling; A549 ARE-Fluc reporter, luciferase luminescence, 18-24 h; Potency, µM (highest dose often 46 µM), for the others: at the highest dose activity change, negative = inhibition, actives largely listed as inhibitors; hit rate 2.1% among 360,000; AID 504444; also: potency is read from the fitted curve at half-maximal effect; % is scaled to controls: 0 for no effect and ±100 for the full control effect; nearly all actives have a fitted effect of over 60% in size
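Two sequential reads on A549 ARE_Fluc cells exposed to compound for 18-24 h: a CellTiter-Fluor fluorescence read for viability, then a luciferase luminescence read for Nrf2/ARE activity.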
ERG Ets-DNA blk: blocks human ERG Ets domain binding to DNA. P11308. fluorescence polarization, His-ERG Ets domain / labelled DNA. Potency, µM (top dose mostly 76.9 µM), for inactives: top-dose FP activity, negative = inhibition, hits mostly inhibitors. hit rate 0.028% among 370,000. AID 624246; active = well fitted inhibition curve with a large enough effect in the polarisation, with a control signal flat; inconclusive = small, poorly fitted or top-dose-only effect, or effect the other way, or a change in a side signal; inactive = no such curve, though single readings can be large or run the other way; the % refers to the polarisation;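 also: polarization taken with two DNA probes labelled with fluorescein and Texas red; potency is read from the fitted curve at half-maximal effect; % of control where 0% means no effect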
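His-tagged ERG Ets domain (1 uM in the protein solution; 300mM KCl, 50mM Tris-HCl, 1mM EDTA, 1mM DTT, pH 7.5) received compound, then a probe mix of 5 nM fluorescein-DNA and 100nM Texas-615-DNA. Fluorescence polarization was read for both dyes.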
Nrf2 activator: activators of Nrf2 (ARE) signaling; hit rate 0.31% among 410,000; Potency, µM (series often up to 46.1 µM), without a hit: at the highest dose activation, most hits filed as activators; AID 624171; AREc32 ARE-luciferase reporter (MCF7-derived line), luminescence, 24 h; also: potency is read from the fitted curve at half-maximal effect; % of control where 0% means no effect; nearly all actives have a fitted effect of over 65% in size
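AREc32 cells carrying an ARE-driven firefly luciferase, 1000 cells/well in OPTI-MEM with 5% FBS, dosed after overnight attachment and incubated 24 hr at 37 deg C. Steady-Glo luminescence read after 30 min at RT.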
ALOX12 inh: ALOX12 (human) lipoxygenase inhibition; purified 12hLO, xylenol orange hydroperoxide absorbance; hit rate 1.1% among 580,000; P18054; Potency, µM (series often up to 108 µM), for inactives: at the highest dose activity change, negative = inhibition, actives largely listed as inhibitors; also: potency is read from the fitted curve at half-maximal effect; % is scaled to controls: 0 for no effect and ±100 for the full control effect
Target sequence (P18054 whole entry, looked up): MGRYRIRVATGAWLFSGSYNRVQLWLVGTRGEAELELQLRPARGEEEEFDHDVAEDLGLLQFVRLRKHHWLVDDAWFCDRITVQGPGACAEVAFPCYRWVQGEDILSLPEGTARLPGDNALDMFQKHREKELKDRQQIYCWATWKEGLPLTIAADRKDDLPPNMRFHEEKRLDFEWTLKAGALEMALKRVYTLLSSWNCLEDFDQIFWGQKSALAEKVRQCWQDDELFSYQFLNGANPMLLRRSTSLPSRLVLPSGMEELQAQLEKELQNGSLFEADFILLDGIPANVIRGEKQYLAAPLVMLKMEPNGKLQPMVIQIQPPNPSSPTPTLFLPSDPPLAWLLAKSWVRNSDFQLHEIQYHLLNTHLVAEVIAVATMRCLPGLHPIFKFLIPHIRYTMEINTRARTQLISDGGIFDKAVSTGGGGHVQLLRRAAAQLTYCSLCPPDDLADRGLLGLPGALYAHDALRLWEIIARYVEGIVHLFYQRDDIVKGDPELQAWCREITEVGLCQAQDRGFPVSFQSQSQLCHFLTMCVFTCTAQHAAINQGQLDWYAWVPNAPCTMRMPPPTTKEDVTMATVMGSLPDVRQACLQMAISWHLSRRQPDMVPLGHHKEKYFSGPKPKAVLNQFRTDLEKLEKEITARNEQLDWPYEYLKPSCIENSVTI
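Purified human 12hLO at 150 nM in 25 mM Hepes, 0.01% Triton X-100, pH 7.0, preincubated 15 min at room temperature with compound. Reaction started with 40 uM arachidonic acid, 30 min at room temperature. Hydroperoxide measured by Fe-xylenol orange, 573/405 nm absorbance ratio.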
FLuc enzyme inh: blocks purified firefly luciferase in Nrf2 counterscreen | purified firefly luciferase, luminescence inhibition | Potency, µM (doses to about 57.5 µM), for inactives: at the top dose activity change, negative = inhibition, usual class: inhibitors | shares compounds with Nrf2 block | hit rate 4% among 1,400 | AID 720522; also: potency is read from the fitted curve at half-maximal effect; % is scaled to controls: 0 for no effect and ±100 for the full control effect; nearly all actives have a fitted effect of over 65% in size
A549 tox-2: counter-screen for Nrf2 inhibitors: cytotoxicity in A549 ARE cells. AID 720523. shares compounds with Nrf2 block. hit rate 2% among 1,400. Potency, µM (series often up to 46.1 µM), inactives show top-dose activity change, negative = cytotoxicity, actives largely listed as inhibitors. A549 ARE-Fluc cells, cytotoxicity counterscreen;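 also: potency is read from the fitted curve at half-maximal effect; cells exposed to compounds for 18 to 24 hours; % is scaled to controls: 0 for no effect and ±100 for the full control effect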
ARE-Fluc inh: Nrf2 inhibition confirmed, A549 ARE-luciferase; A549 ARE-firefly luciferase reporter, luminescence; shares compounds with Nrf2 block; hit rate 74% among 1,400; Potency, µM (highest dose often 46.1 µM), inactives show at the highest dose activity change, negative = inhibition, most hits filed as inhibitors; also: potency is read from the fitted curve at half-maximal effect; % is scaled to controls: 0 for no effect and ±100 for the full control effect; nearly all actives have a fitted effect of over 65% in size
Numbers without * were called inactive; ? = inconclusive; / = no result shown; [ ] = remark or other dose. Unless noted, calls follow the shape of the dose curve; as a rule, active = well fitted curve in the direction sought with a large enough effect; inconclusive = small, poorly fitted or top-dose-only effect, or another doubt; inactive = no such curve, though single readings can be large; an effect the other way counts as inactive or inconclusive.

SMILES	A549 tox-1	LDHA inh	Nrf2 block	ERG Ets-DNA blk	Nrf2 activator	ALOX12 inh	FLuc enzyme inh	A549 tox-2	ARE-Fluc inh
CC(C)(C)OC(=O)NCc1ccc(CNC(=O)c2nc[nH]c2C(=O)NCc2ccc(CNC(=O)OC(C)(C)C)cc2)cc1	3%	-1	6.5µM*	3%	5%	12%	3%	-13%	13µM*
O=C1NC(=O)N(Cc2ccccc2)C(=O)/C1=C/C=C/c1ccco1	-15%	-13	-12%	69%	?	?	/	/	/
Cc1[nH]nc2c1C(c1ccc3c(c1)OCCO3)SCC(=O)N2 (stereo not drawn)	/	-11	/	/	/	3%	/	/	/
O=C(/C=C/c1ccc2c(c1)OCO2)c1c(O)n(CCc2ccccc2)c(=O)[nH]c1=O	?	-6	?	2%	?	?	/	/	/
CC(N)Cc1c[nH]c2ccccc12 (stereo not drawn)	/	0	/	/	/	?	/	/	/
O=C1c2ccccc2C(=O)c2ccccc21	/	/	/	/	/	2%	/	/	/
CC1=CC2OC3CC4OC(=O)C=CC=CC(C(C)O)OCC(O)C(C)CC(=O)OCC2(CC1O)C4(C)C31CO1 (stereo not drawn)	/	2	0.058µM*	/	-2%	4%	-13%	/	0.052µM*
COC(=O)C1=C(c2ccc(F)cc2OCc2ccccc2)C[C@@H]2CC[C@H]1N2C(=O)NCCOc1ccccc1	-19%	5	?	-2%	-1%	-7%	/	/	/
COC(COC(N)=O)C1=C(N2CC2)C(=O)C(C)=C(N2CC2)C1=O (stereo not drawn)	10µM*	33	2.1µM*	/	3%	?	-2%	-11%	0.058µM*
CN1CCC(=O)C2CCCCC21 (stereo not drawn)	/	-8	/	/	/	-7%	/	/	/
CCn1cc(C(=O)Cn2c(C)nc3ccccc32)c2ccccc21	/	3	/	/	/	13%	/	/	/
CC12CC(=O)C3C(CCC4CC(=O)C=CC43C)C1CCC2=O (stereo not drawn)	-12%	-1	3.3µM*	-7%	0%	22%	2%	-15%	2.6µM*
Cc1ccsc1CNC(C)C(O)c1ccc(O)cc1 (stereo not drawn)	/	-8	/	/	/	-88%	/	/	/
CCCCCn1c(=O)c(C(=O)Nc2nc3ccccc3[nH]2)c(O)c2ccccc21	?	-8	2.6µM*	-7%	0%	483%	3%	?	6.5µM*
CCOc1ccc(-c2cc(C)[n+](CCc3ccc(OC)c(OC)c3)c(-c3ccc(OCC)cc3)c2)cc1	-10%	-2	?	0%	5%	-18%	/	/	/
O=C(Nc1cccc(Cl)c1)c1cnc2sc(N3CCCC3)nn2c1=O	-1%	0	5.2µM*	4%	0%	-13%	-3%	-11%	4.6µM*
CC[C@@H](O)C[C@H]1CCC[C@@]2(C[C@@H]3OC(=O)/C=C/[C@@](C)(O)[C@@H](O)[C@H](C)[C@@H](O)[C@H](OC4CCC(N(C)C)C(C)O4)[C@@H](O)[C@](C)(O)CCCCC/C=C/[C@@H]4CC(C)(C)O[C@@]4(O)C[C@H](O2)[C@H]3C)O1 (stereo partly drawn)	?	2	0.0058µM*	-6%	3%	21%	0%	?	0.0073µM*
C[C@@H]1O[C@H](O[C@@H]2C[C@@H](O)[C@]3(CO)[C@H]4[C@H](O)C[C@]5(C)[C@@H](C6=CC(=O)OC6)CC[C@@]5(O)[C@@H]4CC[C@]3(O)C2)[C@@H](O)[C@H](O)[C@H]1O	/	/	/	/	/	257%	/	/	/
Cc1[nH]nc2ccc(-c3cncc(OC[C@@H](N)Cc4c[nH]c5ccccc45)c3)cc12	?	-7	5.2µM*	8%	-3%	?	-1%	?	/
CC(=O)OC1C(O)C(C)OC(OC2C(OC(=O)C3CCC4C(C3)OC3(CC(OC(=O)/C=C/c5ccccc5)C(C)CO3)C43CO3)OC(C)C(O)C2OC(C)=O)C1O (stereo not drawn)	?	0	0.023µM*	-3%	-1%	6%	-11%	-3%	6.5µM*
COc1ccc(CC(=O)N2CC3(CCN(C)CC3)c3cc(OC)c(OCc4ccccc4)cc32)cc1	/	/	/	/	/	-11%	/	/	/
CCN1CCCCC12Cc1ccccc1CN(C(=O)Cc1ccc(O)cc1)C2 (stereo not drawn)	/	/	/	/	/	8%[6.33 µM]	/	/	/
COc1ccc(CC2NCCc3cc(OC)c(OC)cc32)cc1OC (stereo not drawn)	/	/	/	/	/	10%[57.4 µM]	/	/	/
CC[C@H]1CN2CCc3cc(OC)c(OC)cc3C2C[C@@H]1C[C@H]1NCCc2cc(OC)c(OC)cc21 (stereo partly drawn)	?	2	0.12µM*	22%	-2%	?	-1%	?	0.52µM*
N#CC(C#N)=Cc1cccnc1	-5%	-4	4%	2%	2%	-1%	/	/	/
SMILES	A549 tox-1	LDHA inh	Nrf2 block	ERG Ets-DNA blk	Nrf2 activator	ALOX12 inh	FLuc enzyme inh	A549 tox-2	ARE-Fluc inh
CCC1(O)C(=O)OCc2c1cc1n(c2=O)Cc2cc3cc(O)ccc3nc2-1 (stereo not drawn)	14%	-14	2.3µM*	-4%	-2%	14%	-8%	12%	0.41µM*
CCCCCCCCCCCCCCCC[n+]1ccccc1	?	4	8.2µM*	-22%	-4%	?	-14%	-12%	8.2µM*
CC(=O)OC1C(=O)OCC23CCC4(C)OC4C2OC2CC(OC(=O)C=CC=CC(=O)OCCC1C)C3(C)C21CO1 (stereo not drawn)	/	-6	0.016µM*	0%	-1%	-58%	3%	/	0.012µM*
CC(=O)N1CCCc2cc(S(=O)(=O)N3CCCC(C(=O)Nc4cccc(F)c4)C3)ccc21 (stereo not drawn)	-9%	0	9.2µM*	-9%	1%	1%	3%	-2%	/
COc1cc(C=C2C(=O)NC(=O)NC2=O)ccc1OCc1ccc([N+](=O)[O-])cc1	-3%	-16	7%	6%	3%	?	/	/	/
CCC1(N2CCN(C(=O)COc3cccc(Cl)c3)CC2)CCN(C(=O)NC)C1 (stereo not drawn)	/	/	/	/	/	64%	/	/	/
COc1cccc(CN2CC[C@@H]3CN(S(C)(=O)=O)[C@@H]3C2)n1	/	/	/	/	/	13%	/	/	/
c1ccc2c(c1)[IH]c1ccccc1-2	9.2µM*	-4	0.23µM*	0%	-3%	-7%	2%	-3%	?
C/C(=N/NC(N)=S)c1ccc(Cl)cc1	/	3	/	/	/	?	/	/	/
CC1=CC2OC3CC4OC(=O)C=CC=CC(=O)OCCC(C)C(O)C(=O)OCC2(CC1O)C4(C)C31CO1 (stereo not drawn)	/	-7	0.073µM*	-18%	-1%	5%	-11%	/	3.7µM*
